# Results published in publication PMC7862700, “An all-to-all approach to the identification of sequence-specific readers for epigenetic DNA modifications on cytosine”.
# Key:
# Experiment in all cases: DAPPL (digital affinity profiling via proximity ligation, sequencing); 10 mM Tris-HCl pH 7.5, 50 mM NaCl, 1 mM DTT, 4% glycerol, room temperature, 30 min; GST-TFs on glutathione beads, 16-mer random dsDNA library, 0.1% formaldehyde crosslink after washing; high values mean tight binding
# FLI1 = target: T1, FLI1 (Homo sapiens, UniProt Q01543 1-452); details: protein: recombinant; tags: N-terminal GST; dsDNA, one strand shown
# T1 sequence: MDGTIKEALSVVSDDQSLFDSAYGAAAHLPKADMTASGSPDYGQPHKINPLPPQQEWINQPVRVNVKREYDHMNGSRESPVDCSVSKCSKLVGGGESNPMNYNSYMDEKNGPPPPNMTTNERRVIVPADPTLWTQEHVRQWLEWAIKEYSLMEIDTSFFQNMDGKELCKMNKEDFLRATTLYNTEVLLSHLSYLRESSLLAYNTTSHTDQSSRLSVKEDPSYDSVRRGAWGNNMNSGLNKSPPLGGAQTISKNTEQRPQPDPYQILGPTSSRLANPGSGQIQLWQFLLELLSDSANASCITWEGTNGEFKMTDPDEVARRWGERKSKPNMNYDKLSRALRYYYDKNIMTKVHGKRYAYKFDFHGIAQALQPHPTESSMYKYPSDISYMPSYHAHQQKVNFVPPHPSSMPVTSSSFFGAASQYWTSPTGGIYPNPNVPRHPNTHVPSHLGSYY
# Outline: (§1)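 Beads coated with glutathione captured GST-fused human transcription factors that had been expressed in yeast, and the factors were then given DNA barcodes and pooled with a tag-only sample. The pools were incubated with 200 nmole of a random double-stranded 16-mer DNA library in Tris/NaCl/DTT/glycerol buffer for 30 min at room temperature, washed, crosslinked with 0.1% formaldehyde and proximity-ligated with BsaI/T4 ligase at 37 °C for 1 h. PCR amplification and Illumina NextSeq500 sequencing came last. Binding signal is each hexamer's read frequency for a factor divided by its frequency for the tag-only sample.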
# ELK1 = target: T2, ELK1 (Homo sapiens, UniProt P19419 1-428); details: protein: recombinant; tags: N-terminal GST; dsDNA, one strand shown
# T2 sequence: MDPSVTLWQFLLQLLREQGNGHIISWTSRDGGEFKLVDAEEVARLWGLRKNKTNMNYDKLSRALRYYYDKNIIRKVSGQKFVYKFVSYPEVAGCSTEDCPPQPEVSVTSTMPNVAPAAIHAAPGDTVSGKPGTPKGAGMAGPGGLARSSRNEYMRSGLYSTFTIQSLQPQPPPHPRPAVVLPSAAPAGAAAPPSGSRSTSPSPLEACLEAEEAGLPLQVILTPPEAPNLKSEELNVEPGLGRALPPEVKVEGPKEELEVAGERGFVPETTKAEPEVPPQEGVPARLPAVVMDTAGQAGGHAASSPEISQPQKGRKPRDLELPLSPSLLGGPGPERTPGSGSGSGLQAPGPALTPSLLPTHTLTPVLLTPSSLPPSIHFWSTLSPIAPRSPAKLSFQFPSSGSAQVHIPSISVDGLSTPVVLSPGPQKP
# Outline: as §1
# GABPA = target: T3, GABPA (Homo sapiens, UniProt Q06546 1-454); details: protein: recombinant; tags: N-terminal GST; dsDNA, one strand shown
# T3 sequence: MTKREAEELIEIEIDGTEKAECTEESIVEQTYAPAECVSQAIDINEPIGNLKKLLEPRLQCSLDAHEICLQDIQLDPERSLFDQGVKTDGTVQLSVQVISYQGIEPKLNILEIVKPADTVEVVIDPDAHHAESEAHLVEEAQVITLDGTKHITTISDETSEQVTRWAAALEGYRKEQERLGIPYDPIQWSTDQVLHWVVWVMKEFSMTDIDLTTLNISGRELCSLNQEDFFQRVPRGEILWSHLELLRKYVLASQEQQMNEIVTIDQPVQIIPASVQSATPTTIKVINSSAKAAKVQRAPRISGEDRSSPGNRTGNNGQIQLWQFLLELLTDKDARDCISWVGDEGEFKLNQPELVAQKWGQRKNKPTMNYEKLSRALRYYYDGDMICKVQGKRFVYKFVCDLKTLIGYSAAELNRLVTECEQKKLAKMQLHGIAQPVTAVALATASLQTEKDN
# Outline: as §1
# ERG = target: T4, ERG (Homo sapiens, UniProt P11308 1-479); details: protein: recombinant; tags: N-terminal GST; dsDNA, one strand shown
# T4 sequence: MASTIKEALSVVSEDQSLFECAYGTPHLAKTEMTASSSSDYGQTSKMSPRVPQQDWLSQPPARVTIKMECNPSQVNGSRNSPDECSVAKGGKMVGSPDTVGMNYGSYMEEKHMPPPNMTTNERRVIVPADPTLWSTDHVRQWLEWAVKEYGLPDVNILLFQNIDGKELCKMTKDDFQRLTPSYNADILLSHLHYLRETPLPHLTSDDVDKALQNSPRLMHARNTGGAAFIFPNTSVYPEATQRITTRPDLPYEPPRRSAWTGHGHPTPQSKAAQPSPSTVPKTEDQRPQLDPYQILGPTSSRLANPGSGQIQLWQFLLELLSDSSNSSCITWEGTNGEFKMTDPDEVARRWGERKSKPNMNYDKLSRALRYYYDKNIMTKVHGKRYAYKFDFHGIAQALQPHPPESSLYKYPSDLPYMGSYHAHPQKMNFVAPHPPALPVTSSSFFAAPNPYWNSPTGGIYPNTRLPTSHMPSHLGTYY
# Outline: as §1
# ELF1 = ELF1 (Homo sapiens, UniProt P32519 1-619); details: protein: recombinant; tags: N-terminal GST; dsDNA, one strand shown
# Outline: as §1
# EHF = target: T5, EHF (Homo sapiens, UniProt Q9NZC4 1-300); details: protein: recombinant; tags: N-terminal GST; dsDNA, one strand shown
# T5 sequence: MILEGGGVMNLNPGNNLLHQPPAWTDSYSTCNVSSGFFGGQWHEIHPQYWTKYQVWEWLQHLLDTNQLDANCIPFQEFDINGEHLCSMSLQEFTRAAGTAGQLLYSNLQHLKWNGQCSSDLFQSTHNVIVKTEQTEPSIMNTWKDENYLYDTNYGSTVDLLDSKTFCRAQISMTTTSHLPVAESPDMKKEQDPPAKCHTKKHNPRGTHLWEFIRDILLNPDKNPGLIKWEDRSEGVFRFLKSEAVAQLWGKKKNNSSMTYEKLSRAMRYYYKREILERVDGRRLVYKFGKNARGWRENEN
# Outline: as §1
# SPI1 = SPI1 (Homo sapiens, UniProt P17947 1-270); details: protein: recombinant; tags: N-terminal GST; dsDNA, one strand shown
# Outline: as §1
# SPIB = SPIB (Homo sapiens, UniProt Q01892 1-262); details: protein: recombinant; tags: N-terminal GST; dsDNA, one strand shown
# Outline: as §1
# ELK3 = target: T6, ELK3 (Homo sapiens, UniProt P41970 1-407); details: protein: recombinant; tags: N-terminal GST; dsDNA, one strand shown
# T6 sequence: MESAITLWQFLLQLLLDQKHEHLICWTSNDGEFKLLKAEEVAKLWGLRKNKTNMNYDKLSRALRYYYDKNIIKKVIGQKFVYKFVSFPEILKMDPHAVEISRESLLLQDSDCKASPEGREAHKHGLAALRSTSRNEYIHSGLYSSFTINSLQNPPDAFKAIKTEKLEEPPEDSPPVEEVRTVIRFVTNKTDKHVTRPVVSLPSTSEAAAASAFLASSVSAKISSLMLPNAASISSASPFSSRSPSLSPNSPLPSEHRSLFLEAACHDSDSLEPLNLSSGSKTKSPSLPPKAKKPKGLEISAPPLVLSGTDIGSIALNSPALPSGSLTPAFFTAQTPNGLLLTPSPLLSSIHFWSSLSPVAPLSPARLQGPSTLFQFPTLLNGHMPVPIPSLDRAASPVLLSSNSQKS
# Outline: as §1
# FEV = target: T7, FEV (Homo sapiens, UniProt Q99581 1-238); details: protein: recombinant; tags: N-terminal GST; dsDNA, one strand shown
# T7 sequence: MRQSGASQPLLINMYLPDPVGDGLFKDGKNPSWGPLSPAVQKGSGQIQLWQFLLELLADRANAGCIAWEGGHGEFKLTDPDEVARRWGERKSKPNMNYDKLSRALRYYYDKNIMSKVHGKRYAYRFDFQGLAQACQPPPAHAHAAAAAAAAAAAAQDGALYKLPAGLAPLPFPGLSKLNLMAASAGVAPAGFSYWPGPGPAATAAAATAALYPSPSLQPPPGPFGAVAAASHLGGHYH
# Outline: as §1
# ETV5 = ETV5 (Homo sapiens, UniProt P41161 1-510); details: protein: recombinant; tags: N-terminal GST; dsDNA, one strand shown
# Outline: as §1
# HSF1 = HSF1 (Homo sapiens, UniProt Q00613 1-529); details: protein: recombinant; tags: N-terminal GST; chain copies: 3; dsDNA, one strand shown
# Outline: as §1
# SPIC = target: T8, SPIC (Homo sapiens, UniProt Q8N5J4 1-248); details: protein: recombinant; tags: N-terminal GST; dsDNA, one strand shown
# T8 sequence: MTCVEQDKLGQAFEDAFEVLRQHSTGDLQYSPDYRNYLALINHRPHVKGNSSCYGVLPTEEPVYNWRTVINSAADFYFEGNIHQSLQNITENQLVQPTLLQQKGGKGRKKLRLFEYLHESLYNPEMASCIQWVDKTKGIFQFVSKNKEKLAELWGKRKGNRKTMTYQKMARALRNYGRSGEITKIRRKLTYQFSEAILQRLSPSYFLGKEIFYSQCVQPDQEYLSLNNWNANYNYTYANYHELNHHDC
# Outline: as §1
# ELF4 = ELF4 (Homo sapiens, UniProt Q99607 1-663); details: protein: recombinant; tags: N-terminal GST; dsDNA, one strand shown
# Outline: as §1
# ELK4 = target: T9, ELK4 (Homo sapiens, UniProt P28324-2 1-405); details: protein: recombinant; tags: N-terminal GST; dsDNA, one strand shown
# T9 sequence: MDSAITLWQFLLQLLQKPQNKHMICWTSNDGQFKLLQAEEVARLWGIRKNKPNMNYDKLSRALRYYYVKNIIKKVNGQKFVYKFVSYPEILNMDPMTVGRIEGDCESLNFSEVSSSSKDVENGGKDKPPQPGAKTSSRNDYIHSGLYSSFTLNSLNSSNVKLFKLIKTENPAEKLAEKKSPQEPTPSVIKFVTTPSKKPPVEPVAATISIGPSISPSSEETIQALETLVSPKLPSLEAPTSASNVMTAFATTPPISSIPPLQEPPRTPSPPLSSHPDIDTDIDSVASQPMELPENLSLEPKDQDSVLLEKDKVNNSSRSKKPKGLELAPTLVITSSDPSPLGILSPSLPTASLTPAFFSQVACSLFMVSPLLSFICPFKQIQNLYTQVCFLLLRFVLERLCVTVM
# Outline: as §1
# ETV2 = target: T10, ETV2 (Homo sapiens, UniProt O00321 1-342); details: protein: recombinant; tags: N-terminal GST; dsDNA, one strand shown
# T10 sequence: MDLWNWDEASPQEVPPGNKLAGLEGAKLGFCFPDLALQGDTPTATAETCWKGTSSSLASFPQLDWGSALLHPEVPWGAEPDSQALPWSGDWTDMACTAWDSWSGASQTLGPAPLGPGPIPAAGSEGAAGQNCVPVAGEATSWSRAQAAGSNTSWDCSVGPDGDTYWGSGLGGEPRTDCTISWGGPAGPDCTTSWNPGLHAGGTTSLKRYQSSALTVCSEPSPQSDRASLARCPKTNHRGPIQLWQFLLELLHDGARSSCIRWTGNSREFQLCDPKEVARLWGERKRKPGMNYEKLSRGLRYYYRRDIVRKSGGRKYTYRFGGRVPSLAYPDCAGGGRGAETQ
# Outline: as §1
# ELF3 = target: T11, ELF3 (Homo sapiens, UniProt P78545 1-371); details: protein: recombinant; tags: N-terminal GST; dsDNA, one strand shown
# T11 sequence: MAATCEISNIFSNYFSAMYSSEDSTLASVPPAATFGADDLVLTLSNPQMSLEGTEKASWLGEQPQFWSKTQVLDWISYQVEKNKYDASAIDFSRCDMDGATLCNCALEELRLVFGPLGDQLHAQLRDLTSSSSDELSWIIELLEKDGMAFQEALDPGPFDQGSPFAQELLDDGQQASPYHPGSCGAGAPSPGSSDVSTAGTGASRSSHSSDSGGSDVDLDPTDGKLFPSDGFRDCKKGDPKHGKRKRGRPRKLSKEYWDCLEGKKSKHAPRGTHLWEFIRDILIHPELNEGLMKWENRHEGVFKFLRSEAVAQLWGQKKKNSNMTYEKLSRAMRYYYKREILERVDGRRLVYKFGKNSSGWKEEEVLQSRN
# Outline: as §1
# CRX = CRX (Homo sapiens, UniProt O43186 1-299); details: protein: recombinant; tags: N-terminal GST; dsDNA, one strand shown
# Outline: as §1
# ETV1 = ETV1 (Homo sapiens, UniProt P50549 1-477); details: protein: recombinant; tags: N-terminal GST; dsDNA, one strand shown
# Outline: as §1
# Sequence of ELF1 (P32519 whole entry): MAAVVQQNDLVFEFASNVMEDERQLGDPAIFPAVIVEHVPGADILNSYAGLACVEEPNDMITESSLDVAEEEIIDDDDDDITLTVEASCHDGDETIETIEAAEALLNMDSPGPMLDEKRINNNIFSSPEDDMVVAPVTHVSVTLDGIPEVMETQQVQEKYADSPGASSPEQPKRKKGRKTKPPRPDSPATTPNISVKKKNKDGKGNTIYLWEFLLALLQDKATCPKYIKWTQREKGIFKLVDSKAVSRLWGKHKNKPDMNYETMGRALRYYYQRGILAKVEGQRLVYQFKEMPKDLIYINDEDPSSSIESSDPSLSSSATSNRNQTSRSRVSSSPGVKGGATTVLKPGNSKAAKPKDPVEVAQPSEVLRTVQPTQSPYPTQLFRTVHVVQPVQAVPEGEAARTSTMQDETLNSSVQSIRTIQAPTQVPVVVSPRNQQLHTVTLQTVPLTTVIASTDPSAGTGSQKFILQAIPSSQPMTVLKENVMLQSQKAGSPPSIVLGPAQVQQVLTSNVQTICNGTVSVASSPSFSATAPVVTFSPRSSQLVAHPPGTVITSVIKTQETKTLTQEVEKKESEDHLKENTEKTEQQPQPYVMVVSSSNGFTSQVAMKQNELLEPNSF
# Sequence of ETV5 (P41161 whole entry): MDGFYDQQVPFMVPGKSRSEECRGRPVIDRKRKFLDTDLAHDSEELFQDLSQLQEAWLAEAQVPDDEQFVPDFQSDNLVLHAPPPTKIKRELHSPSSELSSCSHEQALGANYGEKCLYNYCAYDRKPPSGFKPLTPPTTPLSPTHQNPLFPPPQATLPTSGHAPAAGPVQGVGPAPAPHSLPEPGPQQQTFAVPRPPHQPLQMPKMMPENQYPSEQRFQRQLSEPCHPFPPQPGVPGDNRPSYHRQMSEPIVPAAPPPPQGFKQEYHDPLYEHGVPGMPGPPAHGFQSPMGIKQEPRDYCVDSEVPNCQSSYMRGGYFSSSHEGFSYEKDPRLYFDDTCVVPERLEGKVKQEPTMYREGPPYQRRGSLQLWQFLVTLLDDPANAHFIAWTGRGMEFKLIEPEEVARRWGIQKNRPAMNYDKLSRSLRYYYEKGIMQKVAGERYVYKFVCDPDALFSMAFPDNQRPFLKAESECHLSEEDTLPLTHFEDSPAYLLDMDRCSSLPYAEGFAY
# Sequence of HSF1 (Q00613 whole entry): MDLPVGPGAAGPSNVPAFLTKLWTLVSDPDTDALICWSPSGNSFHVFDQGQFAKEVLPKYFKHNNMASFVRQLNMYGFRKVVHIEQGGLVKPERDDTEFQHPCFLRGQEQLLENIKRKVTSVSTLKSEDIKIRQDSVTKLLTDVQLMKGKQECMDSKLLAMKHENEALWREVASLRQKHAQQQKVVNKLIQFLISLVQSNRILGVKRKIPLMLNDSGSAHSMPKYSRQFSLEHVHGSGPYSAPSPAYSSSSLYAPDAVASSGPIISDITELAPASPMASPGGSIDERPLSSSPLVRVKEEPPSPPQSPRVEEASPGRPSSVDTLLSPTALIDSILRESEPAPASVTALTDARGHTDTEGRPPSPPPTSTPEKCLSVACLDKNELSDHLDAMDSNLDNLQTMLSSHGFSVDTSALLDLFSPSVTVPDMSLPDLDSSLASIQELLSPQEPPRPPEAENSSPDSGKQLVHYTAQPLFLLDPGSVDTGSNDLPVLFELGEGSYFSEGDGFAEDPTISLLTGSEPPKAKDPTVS
# Sequence of SPIB (Q01892 whole entry): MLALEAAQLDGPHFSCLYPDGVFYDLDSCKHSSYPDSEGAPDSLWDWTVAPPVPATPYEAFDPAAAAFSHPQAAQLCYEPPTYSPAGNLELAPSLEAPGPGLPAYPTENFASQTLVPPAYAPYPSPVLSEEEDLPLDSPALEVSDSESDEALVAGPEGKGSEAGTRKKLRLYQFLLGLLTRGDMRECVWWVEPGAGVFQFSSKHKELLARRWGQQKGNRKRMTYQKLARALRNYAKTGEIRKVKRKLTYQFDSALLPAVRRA
# Sequence of CRX (O43186 whole entry): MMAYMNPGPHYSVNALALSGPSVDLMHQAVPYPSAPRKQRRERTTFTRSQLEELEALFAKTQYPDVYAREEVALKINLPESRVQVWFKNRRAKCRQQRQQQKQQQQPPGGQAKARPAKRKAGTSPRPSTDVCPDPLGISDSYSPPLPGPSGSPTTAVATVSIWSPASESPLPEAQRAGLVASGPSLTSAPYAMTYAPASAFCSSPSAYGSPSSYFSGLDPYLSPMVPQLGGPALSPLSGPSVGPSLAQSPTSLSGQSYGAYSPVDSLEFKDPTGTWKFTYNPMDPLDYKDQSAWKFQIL
# Sequence of ELF4 (Q99607 whole entry): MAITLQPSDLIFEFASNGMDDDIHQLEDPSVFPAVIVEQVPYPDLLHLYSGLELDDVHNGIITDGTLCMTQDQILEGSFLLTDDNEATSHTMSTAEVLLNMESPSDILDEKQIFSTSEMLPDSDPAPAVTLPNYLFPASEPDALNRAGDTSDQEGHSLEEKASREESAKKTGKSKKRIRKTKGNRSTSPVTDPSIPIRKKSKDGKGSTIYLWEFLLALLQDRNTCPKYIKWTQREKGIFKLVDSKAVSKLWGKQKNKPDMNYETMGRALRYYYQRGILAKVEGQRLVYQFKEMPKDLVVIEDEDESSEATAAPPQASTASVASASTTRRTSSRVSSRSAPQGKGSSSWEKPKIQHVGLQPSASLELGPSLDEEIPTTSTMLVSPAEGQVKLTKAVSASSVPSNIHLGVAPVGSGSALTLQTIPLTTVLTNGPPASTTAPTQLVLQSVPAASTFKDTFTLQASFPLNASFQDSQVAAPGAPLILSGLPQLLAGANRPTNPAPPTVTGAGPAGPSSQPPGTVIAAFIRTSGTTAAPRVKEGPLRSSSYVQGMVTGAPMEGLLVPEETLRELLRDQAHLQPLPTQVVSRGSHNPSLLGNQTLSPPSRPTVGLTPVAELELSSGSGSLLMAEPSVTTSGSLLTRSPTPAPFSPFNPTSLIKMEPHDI
# Sequence of ETV1 (P50549 whole entry): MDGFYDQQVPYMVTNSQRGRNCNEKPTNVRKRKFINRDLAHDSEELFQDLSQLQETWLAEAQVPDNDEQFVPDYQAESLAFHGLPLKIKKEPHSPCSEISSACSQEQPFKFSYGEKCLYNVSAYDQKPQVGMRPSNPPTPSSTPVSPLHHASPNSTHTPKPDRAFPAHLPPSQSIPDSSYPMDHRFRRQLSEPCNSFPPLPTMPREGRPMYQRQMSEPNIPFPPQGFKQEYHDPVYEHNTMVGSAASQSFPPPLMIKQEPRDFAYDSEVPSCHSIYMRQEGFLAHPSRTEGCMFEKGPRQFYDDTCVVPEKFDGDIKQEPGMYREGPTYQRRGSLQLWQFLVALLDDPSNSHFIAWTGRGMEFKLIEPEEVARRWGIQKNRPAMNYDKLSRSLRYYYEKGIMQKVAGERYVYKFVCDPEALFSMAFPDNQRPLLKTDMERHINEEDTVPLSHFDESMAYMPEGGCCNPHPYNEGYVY
sequence,measurement,setting,value
CTTCAC,binding signal,FLI1,"1.47 fold enrichment (6-mer frequency, TF over GST control)"
same,binding signal,ELK1,"1.42 fold enrichment (6-mer frequency, TF over GST control)"
same,binding signal,GABPA,"1.38 fold enrichment (6-mer frequency, TF over GST control)"
same,binding signal,ERG,"1.45 fold enrichment (6-mer frequency, TF over GST control)"
same,binding signal,ELF1,"1.45 fold enrichment (6-mer frequency, TF over GST control)"
same,binding signal,EHF,"1.41 fold enrichment (6-mer frequency, TF over GST control)"
same,binding signal,SPI1,"1.37 fold enrichment (6-mer frequency, TF over GST control)"
same,binding signal,SPIB,"1.41 fold enrichment (6-mer frequency, TF over GST control)"
same,binding signal,ELK3,"1.38 fold enrichment (6-mer frequency, TF over GST control)"
same,binding signal,FEV,"1.34 fold enrichment (6-mer frequency, TF over GST control)"
same,binding signal,ETV5,"1.37 fold enrichment (6-mer frequency, TF over GST control)"
same,binding signal,HSF1,"1.18 fold enrichment (6-mer frequency, TF over GST control)"
same,binding signal,SPIC,"1.57 fold enrichment (6-mer frequency, TF over GST control)"
same,binding signal,ELF4,"1.33 fold enrichment (6-mer frequency, TF over GST control)"
same,binding signal,ELK4,"1.45 fold enrichment (6-mer frequency, TF over GST control)"
same,binding signal,ETV2,"1.43 fold enrichment (6-mer frequency, TF over GST control)"
same,binding signal,ELF3,"1.54 fold enrichment (6-mer frequency, TF over GST control)"
same,binding signal,CRX,"1.17 fold enrichment (6-mer frequency, TF over GST control)"
same,binding signal,ETV1,"1.37 fold enrichment (6-mer frequency, TF over GST control)"
